About 2,000 (36%) of roughly 5,500 compounds were called active. Another 18% or so got no clear call; they are omitted. The list shows a part of the results. Unmarked numbers belong to inactive results. Cut-off read from the data, not from the text of the source: active = normalized growth mostly below about 0.91 (no sharp cut-off); inconclusive = no clear call, values can overlap the other calls; inactive = mostly above about 0.92.
Assay: chemical genetic growth profiling, strain panel (AID 1159580);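 note: tested at 20 µM; growth read once vehicle control cultures reached saturation at 30 °C; 1 = growth at the plate median or of vehicle wells; lower values mean less growth of the strain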
Conditions: S. cerevisiae deletion strains, growth OD

With `CC1OC(=O)C(C(C)C)NC(=O)C(C(C)C)OC(=O)C(C(C)C)NC(=O)C(C)OC(=O)C(C(C)C)NC(=O)C(C(C)C)OC(=O)C(C(C)C)NC(=O)C(C)OC(=O)C(C(C)C)NC(=O)C(C(C)C)OC(=O)C(C(C)C)NC1=O` (stereo unspecified) the normalized growth (locus YAL021C, strain ccr4, active compounds read low) was 0.202 (active), the normalized growth (locus YAL026C, strain drs2, active compounds read low) was 0.544 (active) and the normalized growth (locus YAL030W, strain snc1, active compounds read low) was 0.326 (active). For the same molecule, the normalized growth (locus YBL061C, strain skt5, active compounds read low) was 0.229 (active), the normalized growth (locus YBR009C, strain hhf1, active compounds read low) was 0.223 (active) and the normalized growth (locus YBR023C, strain chs3, active compounds read low) was 0.23 (active). For the same molecule, the normalized growth (locus YBR171W, strain sec66, active compounds read low) was 0.54 (active), the normalized growth (locus YBR231C, strain swc5, active compounds read low) was 0.286 (active) and the normalized growth (locus YBR279W, strain paf1, active compounds read low) was 0.544 (active). The normalized growth (locus YCL011C, strain gbp2, active compounds read low) was 0.28 (active), the normalized growth (locus YCL016C, strain dcc1, active compounds read low) was 0.238 (active) and the normalized growth (locus YCL069W, strain vba3, active compounds read low) was 0.51 (active). The normalized growth (locus YCR088W, strain abp1, active compounds read low) was 0.51 (active), the normalized growth (locus YDL005C, strain med2, active compounds read low) was 0.332 (active) and the normalized growth (locus YDL040C, strain nat1, active compounds read low) was 0.468 (active). The normalized growth (locus YDR001C, strain nth1, active compounds read low) was 0.615 (active), the normalized growth (locus YDR069C, strain doa4, active compounds read low) was 0.383 (active) and the normalized growth (locus YDR137W, strain rgp1, active compounds read low) was 0.144 (active). For the same molecule, the normalized growth (locus YDR159W, strain sac3, active compounds read low) was 0.318 (active), the normalized growth (locus YDR195W, strain ref2) was 0.336 (active) and the normalized growth (locus YDR297W, strain sur2, active compounds read low) was 0.404 (active). The normalized growth (locus YDR334W, strain swr1, active compounds read low) was 0.494 (active), the normalized growth (locus YDR335W, strain msn5, active compounds read low) was 0.697 (active) and the normalized growth (locus YDR392W, strain spt3, active compounds read low) was 0.148 (active). The normalized growth (locus YEL003W, strain gim4, active compounds read low) was 0.357 (active), the normalized growth (locus YEL037C, strain rad23, active compounds read low) was 0.673 (active) and the normalized growth (locus YEL061C, strain CIN8 (second series), active compounds read low) was 0.448 (active). For the same molecule, the normalized growth (locus YER015W, strain faa2, active compounds read low) was 0.205 (active), the normalized growth (locus YER016W, strain bim1, active compounds read low) was 0.259 (active) and the normalized growth (locus YER111C, strain swi4, active compounds read low) was 0.639 (active). For the same molecule, the normalized growth (locus YER155C, strain BEM2 (second series), active compounds read low) was 0.6 (active), the normalized growth (locus YFR010W, strain ubp6, active compounds read low) was 0.535 (active) and the normalized growth (locus YGL167C, strain pmr1, active compounds read low) was 0.166 (active). For the same molecule, the normalized growth (locus YGL173C, strain kem1, active compounds read low) was 0.157 (active), the normalized growth (locus YGL227W, strain vid30, active compounds read low) was 0.599 (active) and the normalized growth (locus YGL240W, strain doc1, active compounds read low) was 0.112 (active). The normalized growth (locus YGL253W, strain hxk2, active compounds read low) was 0.243 (active), the normalized growth (locus YHR013C, strain ard1, active compounds read low) was 0.159 (active) and the normalized growth (locus YHR027C, strain rpn1, active compounds read low) was 0.331 (active). The normalized growth (locus YHR142W, strain chs7, active compounds read low) was 0.342 (active), the normalized growth (locus YJL092W, strain hpr5, active compounds read low) was 0.556 (active) and the normalized growth (locus YJL095W, strain BCK1 (second series), active compounds read low) was 0.266 (active). For the same molecule, the normalized growth (locus YJL115W, strain asf1, active compounds read low) was 0.79 (active), the normalized growth (locus YJL129C, strain trk1, active compounds read low) was 0.251 (active) and the normalized growth (locus YJL154C, strain vps35, active compounds read low) was 0.688 (active). For the same molecule, the normalized growth (locus YJL164C, strain tpk1, active compounds read low) was 0.267 (active), the normalized growth (locus YJL166W, strain qcr8, active compounds read low) was 0.115 (active) and the normalized growth (locus YJL187C, strain SWE1, active compounds read low) was 0.343 (active). For the same molecule, the normalized growth (locus YKL160W, strain elf1, active compounds read low) was 0.278 (active), the normalized growth (locus YKR026C, strain gcn3, active compounds read low) was 0.65 (active) and the normalized growth (locus YKR091W, strain srl3, active compounds read low) was 0.476 (active). The normalized growth (locus YLL001W, strain dnm1, active compounds read low) was 0.499 (active), the normalized growth (locus YLL026W, active compounds read low) was 0.301 (active) and the normalized growth (locus YLL041C, strain sdh2, active compounds read low) was 0.368 (active). For the same molecule, the normalized growth (locus YLR027C, strain aat2, active compounds read low) was 0.27 (active), the normalized growth (locus YLR221C, strain rsa3, active compounds read low) was 0.326 (active) and the normalized growth (locus YLR258W, strain gsy2, active compounds read low) was 0.349 (active). For the same molecule, the normalized growth (locus YLR262C, strain YPT6 (second series), active compounds read low) was 0.132 (active), the normalized growth (locus YLR320W, strain mms22, active compounds read low) was 0.18 (active) and the normalized growth (locus YLR342W, strain FKS1, active compounds read low) was 0.115 (active). For the same molecule, the normalized growth (locus YLR357W, strain rsc2, active compounds read low) was 0.891, the normalized growth (locus YLR370C, strain arc18, active compounds read low) was 0.395 (active) and the normalized growth (locus YLR384C, strain iki3, active compounds read low) was 0.464 (active). The normalized growth (locus YML120C, strain ndi1, active compounds read low) was 0.389 (active), the normalized growth (locus YMR058W, strain fet3, active compounds read low) was 0.486 (active) and the normalized growth (locus YMR125W, strain sto1, active compounds read low) was 0.835 (active). The normalized growth (locus YMR129W, active compounds read low) was 0.411 (active), the normalized growth (locus YMR205C, strain PFK2, active compounds read low) was 0.278 (active) and the normalized growth (locus YMR231W, strain pep5, active compounds read low) was 0.193 (active). The normalized growth (locus YNL071W, strain lat1, active compounds read low) was 0.0873 (active), the normalized growth (locus YNL209W, strain ssb2, active compounds read low) was 0.237 (active) and the normalized growth (locus YNL248C, strain rpa49, active compounds read low) was 0.944. The normalized growth (locus YNL322C, strain KRE1 (second series), active compounds read low) was 0.463 (active), the normalized growth (locus YNR049C, strain mso1, active compounds read low) was 0.563 (active) and the normalized growth (locus YOR001W, strain rrp6, active compounds read low) was 0.497 (active). The normalized growth (locus YOR070C, strain gyp1, active compounds read low) was 0.216 (active), the normalized growth (locus YOR080W, strain dia2, active compounds read low) was 0.381 (active) and the normalized growth (locus YOR083W, strain WHI5, active compounds read low) was 0.318 (active). For the same molecule, the normalized growth (locus YOR106W, strain vam3, active compounds read low) was 0.331 (active), the normalized growth (locus YOR265W, strain rbl2, active compounds read low) was 0.288 (active) and the normalized growth (locus YOR270C, strain vph1, active compounds read low) was 0.227 (active). The normalized growth (locus YOR290C, strain snf2, active compounds read low) was 0.61 (active), the normalized growth (locus YPL051W, strain arl3, active compounds read low) was 0.125 (active) and the normalized growth (locus YPL078C, strain atp4, active compounds read low) was 0.14 (active). The normalized growth (locus YPL106C, strain sse1, active compounds read low) was 0.359 (active) and the normalized growth (locus YPL240C, strain hsp82, active compounds read low) was 0.412 (active).
